The structures appear in SMILES notation. Activity calls are given as the source filed them. The calls were made as follows: active = hit-call score of the fitted dose curve at least 0.9, where 1 is the maximum; inactive = score below 0.9.

From PubChem BioAssay (EPA / NIEHS) come the findings set out here.

Test [1] in a line: ATG_GLI_CIS: Attagene CIS-FACTORIAL HepG2 Assay for human Zinc Finger Protein GLI1 (AID 2282945). The conditions noted are these: HepG2, Attagene cis-factorial reporter mRNA, GLI element; actives raise or lower the signal. A digest of the protocol:
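HepG2 cells transiently transfected with cis-promoter multiplexed reporter units report endogenous transcription factor activity. After 24 h chemical exposure, reporter mRNA was quantified by RT-PCR, 6-FAM labelling, HpaI digestion and capillary electrophoresis, with bidirectional fitting against DMSO.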

Test [2] can be described thus: ATG_GRE_CIS: Attagene CIS-FACTORIAL HepG2 Assay for human Glucocorticoid Response Elements (GRE) (AID 2282947). To be noted: HepG2 GRE cis-reporter, Attagene multiplex mRNA; actives raise or lower the signal. A digest of the protocol:
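Following 24 h chemical exposure of transiently transfected HepG2 cells, total RNA was reverse-transcribed and reporter cDNA amplified, fluorescently labelled and sized by capillary electrophoresis. Signal gain or loss was fitted relative to DMSO vehicle.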

The nature of test [3]: ATG_ISRE_CIS: Attagene CIS-FACTORIAL HepG2 Assay for human Interferon Regulatory Factor 1 (IRF1) binding to an Interferon-Stimulated Response Element (ISRE) (AID 2282948). The conditions noted are these: HepG2 ISRE cis-reporter (Attagene), mRNA transcription readout; actives raise or lower the signal. A digest of the protocol: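 Transiently transfected HepG2 cells carrying cis-element reporter units, dosed 24 hours. Reporter mRNA quantified by RT-PCR, fluorescent primer extension, HpaI digestion and capillary electrophoresis. Bidirectional fitting relative to DMSO.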

The nature of test [4]: ATG_M_32_CIS: Attagene CIS-FACTORIAL HepG2 Assay for M32 Transcription Factor (Internal Marker) (AID 2282949).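 Also: background control marker of the multiplexed CIS panel rather than a real target.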 The conditions noted are these: HepG2 Attagene cis-factorial M32 reporter, mRNA; actives raise or lower the signal. A digest of the protocol: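 HepG2 cells transiently transfected with multiplexed cis-regulated reporter units, dosed 24 h. Reporter mRNA quantified by RT-PCR, 6-FAM labelling, HpaI digestion and capillary electrophoresis; bidirectional fit vs DMSO.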

Test [5] in a line: ATG_M_06_CIS: Attagene CIS-FACTORIAL HepG2 Assay for M06 Transcription Factor (Internal Marker) (AID 2282950). To be noted: HepG2 Attagene CIS-FACTORIAL M06 internal marker reporter; actives raise or lower the signal. A digest of the protocol:
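Measured 24 h post-dosing in transiently transfected HepG2 cells, this internal-marker endpoint reports reporter mRNA via RT-PCR with fluorescent primer extension and capillary electrophoresis. DMSO served as negative control and baseline for bidirectional fitting.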

The target of test [6] is Hypoxia-inducible factor 1-alpha (Homo sapiens) (UniProt Q16665). Nature of the test: ATG_HIF1a_CIS: Attagene CIS-FACTORIAL HepG2 Assay for human Hypoxia Inducible Factor 1 (HIF1A) (AID 2282951). To be noted: HepG2 Attagene cis-factorial HIF1a reporter transcription; actives raise or lower the signal. Put shortly:
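Fluorescence intensity of capillary-separated, 6-FAM-labelled reporter amplicons gives mRNA induction in HepG2 cells carrying transfected cis-promoter reporter units; cells exposed 24 h, responses fitted up or down from DMSO.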

In test [7] the target is Hepatocyte nuclear factor 6 (Homo sapiens) (UniProt Q9UBC0). As to the kind of experiment: ATG_HNF6_CIS: Attagene CIS-FACTORIAL HepG2 Assay for human Hepatocyte Nuclear Factor 6 (HNF6) (AID 2282952). The conditions noted are these: HepG2 Attagene cis-factorial HNF6 reporter transcription; actives raise or lower the signal. A digest of the protocol:
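Transiently transfected HepG2 cells expressing cis-regulated reporter transcription units were exposed to chemical for 24 h in a 24-well format. Reporter transcript abundance was determined by fluorescence capillary electrophoresis.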

Test [8] concerns the target Heat shock factor protein 1 (Homo sapiens) (UniProt Q00613). Nature of the test: ATG_HSE_CIS: Attagene CIS-FACTORIAL HepG2 Assay for human Heat Shock Transcription Factor 1 (HSE) (AID 2282953). The conditions noted are these: HepG2 HSE cis-reporter, Attagene RNA transcription; actives raise or lower the signal. Put shortly: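 Reporter mRNA induction in HepG2 is measured 24 h after dosing, using transiently transfected multiplexed cis-regulated reporter units. Signal comes from capillary electrophoresis of labelled RT-PCR products, with DMSO as negative control.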

A short description of test [9]: ATG_MRE_CIS: Attagene CIS-FACTORIAL HepG2 Assay for human Metal Responsive Element (MRE) (AID 2282954). To be noted: HepG2 MRE cis-reporter transcription, Attagene multiplex; actives raise or lower the signal. Put shortly:
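Step one: transfect HepG2 with cis-regulated reporter units. Step two: dose 24 h. Step three: isolate RNA, RT-PCR, 6-FAM label, HpaI digest, capillary electrophoresis. Fit bidirectionally to DMSO.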

Chain of Heat shock factor protein 1 (Homo sapiens) (Q00613 whole entry, looked up): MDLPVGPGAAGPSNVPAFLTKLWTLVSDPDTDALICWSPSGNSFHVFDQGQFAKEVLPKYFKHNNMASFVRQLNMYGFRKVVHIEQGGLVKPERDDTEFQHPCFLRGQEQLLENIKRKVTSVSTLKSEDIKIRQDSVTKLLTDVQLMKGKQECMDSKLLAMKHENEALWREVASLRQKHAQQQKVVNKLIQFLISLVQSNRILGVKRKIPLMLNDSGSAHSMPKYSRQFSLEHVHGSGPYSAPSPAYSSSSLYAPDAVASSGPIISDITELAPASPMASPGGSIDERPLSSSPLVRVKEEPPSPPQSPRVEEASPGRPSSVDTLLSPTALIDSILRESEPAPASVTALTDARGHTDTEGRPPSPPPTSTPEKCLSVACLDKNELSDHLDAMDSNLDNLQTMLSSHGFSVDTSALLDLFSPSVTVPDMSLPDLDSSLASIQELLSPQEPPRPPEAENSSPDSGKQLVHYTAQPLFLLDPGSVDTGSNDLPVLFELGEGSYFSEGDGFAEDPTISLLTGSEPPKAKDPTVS
Chain of Hypoxia-inducible factor 1-alpha (Homo sapiens) (Q16665 whole entry, looked up): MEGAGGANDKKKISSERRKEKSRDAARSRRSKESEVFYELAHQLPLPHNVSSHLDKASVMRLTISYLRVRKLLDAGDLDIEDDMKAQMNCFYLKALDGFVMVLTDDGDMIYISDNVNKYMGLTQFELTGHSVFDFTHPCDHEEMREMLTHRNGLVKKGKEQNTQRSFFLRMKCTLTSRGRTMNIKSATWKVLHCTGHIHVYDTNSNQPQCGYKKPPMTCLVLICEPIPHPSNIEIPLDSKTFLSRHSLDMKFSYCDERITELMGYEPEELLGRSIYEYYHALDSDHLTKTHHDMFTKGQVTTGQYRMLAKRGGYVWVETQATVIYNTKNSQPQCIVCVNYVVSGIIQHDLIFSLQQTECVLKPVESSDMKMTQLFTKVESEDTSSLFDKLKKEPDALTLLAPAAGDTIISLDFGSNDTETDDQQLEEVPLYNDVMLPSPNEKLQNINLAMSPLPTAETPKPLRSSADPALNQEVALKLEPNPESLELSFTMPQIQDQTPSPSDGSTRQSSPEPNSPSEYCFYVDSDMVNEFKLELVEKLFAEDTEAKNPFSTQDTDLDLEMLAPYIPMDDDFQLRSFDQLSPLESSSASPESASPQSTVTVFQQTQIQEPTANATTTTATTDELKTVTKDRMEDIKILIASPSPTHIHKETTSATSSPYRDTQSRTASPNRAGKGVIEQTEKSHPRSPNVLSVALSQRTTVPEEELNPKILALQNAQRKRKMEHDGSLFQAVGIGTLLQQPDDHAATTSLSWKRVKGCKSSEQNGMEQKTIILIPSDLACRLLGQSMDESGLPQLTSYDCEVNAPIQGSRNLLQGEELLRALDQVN
Chain of Hepatocyte nuclear factor 6 (Homo sapiens) (Q9UBC0 whole entry, looked up): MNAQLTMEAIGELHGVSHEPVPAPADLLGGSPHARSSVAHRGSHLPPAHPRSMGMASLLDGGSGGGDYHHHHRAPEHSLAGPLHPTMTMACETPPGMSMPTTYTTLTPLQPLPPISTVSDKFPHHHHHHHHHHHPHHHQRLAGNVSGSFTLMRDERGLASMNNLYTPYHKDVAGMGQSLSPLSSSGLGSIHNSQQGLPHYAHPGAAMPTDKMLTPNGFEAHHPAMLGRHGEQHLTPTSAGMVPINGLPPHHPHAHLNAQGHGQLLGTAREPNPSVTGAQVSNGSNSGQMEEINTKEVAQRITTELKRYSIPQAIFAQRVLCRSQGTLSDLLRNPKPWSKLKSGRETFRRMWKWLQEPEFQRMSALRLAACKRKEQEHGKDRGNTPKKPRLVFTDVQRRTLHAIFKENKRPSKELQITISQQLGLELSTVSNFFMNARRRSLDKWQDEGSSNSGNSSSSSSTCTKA

For `C=CC(=O)OCCCCCCCCCC`, the outcome in [1], in test [2], in test [3], in test [4], in test [5] and in test [6] was inactive. The compound was called inactive in test [7], in test [8] and in test [9].
On to `CC(Cl)COP(=O)(OCC(C)Cl)OCC(C)Cl` (stereo not drawn), for which the outcome in test [1], in test [2], in test [3], in test [4], in test [5] and in test [6] was inactive. The call in [7], in test [8] and in test [9] was inactive.
With `c1ccc(Nc2cccc3ccccc23)cc1`, the half-maximal activity concentration (AC50) in [1] was 54 µM (active); in [3] it was 24.8 µM (active); in test [7], 51.8 µM (active); in [8], 53.8 µM (active); in [9], 49.7 µM (active). Also, the compound was classed as inactive in test [2], in [4], in test [5] and in [6].
In the case of `CCOB(OCC)OCC`, the compound was classed as inactive in test [1], in test [2], in test [3], in [4], in [5] and in test [6]. The compound was called inactive in test [7], in test [8] and in test [9].
On to `CN1CCN(C)CC1`, for which the outcome in test [1], in test [2], in [3], in test [4], in test [5] and in test [6] was inactive. Besides, the outcome in test [7], in test [8] and in [9] was inactive.
Consider `CCOC(=O)CC(=O)c1ccccc1`, for which the result in test [1], in test [2], in test [3], in test [4], in [5] and in test [6] was inactive. The compound was classed as inactive in test [7], in test [8] and in test [9].
In the case of `CC(=O)CCC1=C(C)CCCC1(C)C`, the compound was called inactive in test [1], in test [2], in test [3], in test [4], in test [5] and in test [6]. The compound was called inactive in test [7], in [8] and in test [9].
On to `CCCC1CCCC(=O)O1` (stereo not drawn), for which the compound was classed as inactive in [1], in test [2], in test [3], in test [4], in test [5] and in test [6]. In addition, the compound was called inactive in test [7], in test [8] and in test [9].
In the case of `O=C(O)c1ccc2c(c1)C(=O)OC2=O`, the compound was called inactive in [1], in test [2], in test [3], in test [4], in test [5] and in test [6]. The result in test [7], in test [8] and in test [9] was inactive.
Turning to `O=C(O)c1cc(O)c2ccccc2c1O`, the AC50 is 33.4 µM (active) in test [1], 21.8 µM (active) in test [2] and 48.9 µM (active) in test [6]. Further, the compound was called inactive in [3], in [4], in test [5], in [7], in test [8] and in [9].
For `CCOC(=O)/C=C\C(=O)OCC`, the compound was called inactive in test [1], in test [2], in test [3], in test [4], in test [5] and in test [6]. Moreover, the result in test [7], in test [8] and in [9] was inactive.
For `CCCCOCCOC(=O)COc1ccc(Cl)cc1Cl`, the outcome in test [1], in test [2], in test [3], in test [4], in test [5] and in test [6] was inactive. Besides, the outcome in test [7], in test [8] and in [9] was inactive.

The term AC50 denotes the midpoint of the concentration-response curve, whichever way the signal moves.
